Experimental data from publication PMC9838217, “Structure of SALL4 zinc finger domain reveals link between AT-rich DNA binding and Okihiro syndrome”.
Positions count from the first letter of the chain named.

Columns and labels:
Assay in all cases: HT-SELEX; high values mean tight binding
Conditions in all cases: protein: recombinant; vector His6-GST; dsDNA, one strand shown
SALL4 ZFC4 WT (HT-SELEX) = molecular target: T1, SALL4 ZFC4 WT (HT-SELEX) (Mus musculus, UniProt Q8BX22 870-940)
T1 sequence: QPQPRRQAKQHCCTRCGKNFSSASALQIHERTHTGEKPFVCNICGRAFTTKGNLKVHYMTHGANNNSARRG
Method in brief: (§1)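 Each canonical k-mer's binding signal is its read fraction expressed as fold change over the initial random library. Reads came from MiSeq sequencing, scanned for 6-mers, after up to 6 triplicate cycles in which purified recombinant mouse SALL4 zinc finger cluster 4 (residues 870–940, 1 µg) bound library DNA (1.5 µg first cycle, 200 ng later) in 100 µl of 10 mM Tris–HCl pH 7.5, 50 mM NaCl, poly(dI-dC), DTT for 10 min at room temperature. Complexes were then Ni2+ bead-captured, washed, PCR-amplified and reselected.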

[1] = molecular target: T2, SALL4 ZFC4 R900W (HT-SELEX) (Mus musculus, UniProt Q8BX22 870-940, R900W)
T2 sequence: T1 sequence with R31W
Method in brief: as §1

[2] = molecular target: T3, SALL4 ZFC4 G921D (HT-SELEX) (Mus musculus, UniProt Q8BX22 870-940, G921D)
T3 sequence: T1 sequence with G52D
Method in brief: as §1

| Sequence | binding signal (SALL4 ZFC4 WT (HT-SELEX)) | binding signal [1] | binding signal [2] |
| --- | --- | --- | --- |
| ATTATC | 2.31 ± 0.229 fold-change vs cycle 0 | 2.08 ± 0.177 fold-change vs cycle 0 | 1.85 ± 0.207 fold-change vs cycle 0 |
| ACTCCT | 1.01 ± 0.0205 fold-change vs cycle 0 | 1.15 ± 0.052 fold-change vs cycle 0 | 1.144 ± 0.00693 fold-change vs cycle 0 |
| CACTGC | 0.334 ± 0.0238 fold-change vs cycle 0 | 0.388 ± 0.00394 fold-change vs cycle 0 | 0.511 ± 0.0704 fold-change vs cycle 0 |
| GAGTTA | 1.47 ± 0.0406 fold-change vs cycle 0 | 1.52 ± 0.0183 fold-change vs cycle 0 | 1.45 ± 0.0562 fold-change vs cycle 0 |
| ACACAG | 0.726 ± 0.03 fold-change vs cycle 0 | 0.835 ± 0.00993 fold-change vs cycle 0 | 0.877 ± 0.04 fold-change vs cycle 0 |
| CACCCA | 0.431 ± 0.034 fold-change vs cycle 0 | 0.488 ± 0.0313 fold-change vs cycle 0 | 0.59 ± 0.0722 fold-change vs cycle 0 |
| CTACTA | 1.31 ± 0.0478 fold-change vs cycle 0 | 1.47 ± 0.0658 fold-change vs cycle 0 | 1.39 ± 0.0974 fold-change vs cycle 0 |
| ACCCAG | 0.455 ± 0.0148 fold-change vs cycle 0 | 0.526 ± 0.0133 fold-change vs cycle 0 | 0.628 ± 0.0574 fold-change vs cycle 0 |
| CTGGTA | 0.8022 ± 0.00263 fold-change vs cycle 0 | 0.908 ± 0.0333 fold-change vs cycle 0 | 0.954 ± 0.0144 fold-change vs cycle 0 |
| AATCGT | 1.18 ± 0.0336 fold-change vs cycle 0 | 1.21 ± 0.0227 fold-change vs cycle 0 | 1.23 ± 0.0244 fold-change vs cycle 0 |
| GGAGAA | 0.849 ± 0.0319 fold-change vs cycle 0 | 0.985 ± 0.0471 fold-change vs cycle 0 | 0.959 ± 0.0602 fold-change vs cycle 0 |
| GTGTCA | 0.688 ± 0.0282 fold-change vs cycle 0 | 0.805 ± 0.0104 fold-change vs cycle 0 | 0.881 ± 0.0197 fold-change vs cycle 0 |
| CGAGAG | 0.428 ± 0.0305 fold-change vs cycle 0 | 0.515 ± 0.0447 fold-change vs cycle 0 | 0.628 ± 0.0528 fold-change vs cycle 0 |
| GATAAA | 2.01 ± 0.0629 fold-change vs cycle 0 | 1.92 ± 0.127 fold-change vs cycle 0 | 1.69 ± 0.118 fold-change vs cycle 0 |
| CCCCTC | 0.31 ± 0.0217 fold-change vs cycle 0 | 0.35 ± 0.0216 fold-change vs cycle 0 | 0.456 ± 0.0591 fold-change vs cycle 0 |
| AATCGG | 0.593 ± 0.0172 fold-change vs cycle 0 | 0.657 ± 0.021 fold-change vs cycle 0 | 0.763 ± 0.0166 fold-change vs cycle 0 |
| ATGACG | 0.724 ± 0.0223 fold-change vs cycle 0 | 0.789 ± 0.0467 fold-change vs cycle 0 | 0.852 ± 0.0204 fold-change vs cycle 0 |
| CACGAG | 0.41 ± 0.0151 fold-change vs cycle 0 | 0.496 ± 0.0211 fold-change vs cycle 0 | 0.599 ± 0.0729 fold-change vs cycle 0 |
| ATTGGG | 0.725 ± 0.0369 fold-change vs cycle 0 | 0.818 ± 0.0162 fold-change vs cycle 0 | 0.856 ± 0.0353 fold-change vs cycle 0 |
| ACTTTC | 1.28 ± 0.0405 fold-change vs cycle 0 | 1.42 ± 0.0806 fold-change vs cycle 0 | 1.37 ± 0.0709 fold-change vs cycle 0 |
| CGTGGA | 0.351 ± 0.0215 fold-change vs cycle 0 | 0.435 ± 0.0211 fold-change vs cycle 0 | 0.54 ± 0.0631 fold-change vs cycle 0 |
| CTAAGA | 1.36 ± 0.0387 fold-change vs cycle 0 | 1.51 ± 0.0736 fold-change vs cycle 0 | 1.42 ± 0.0981 fold-change vs cycle 0 |
| CTTTGA | 1.2 ± 0.0763 fold-change vs cycle 0 | 1.36 ± 0.0716 fold-change vs cycle 0 | 1.33 ± 0.077 fold-change vs cycle 0 |
| AACTTC | 1.37 ± 0.0514 fold-change vs cycle 0 | 1.52 ± 0.0544 fold-change vs cycle 0 | 1.4 ± 0.0625 fold-change vs cycle 0 |
| ATAGTC | 1.25 ± 0.0415 fold-change vs cycle 0 | 1.31 ± 0.0594 fold-change vs cycle 0 | 1.33 ± 0.0589 fold-change vs cycle 0 |
| GACTGA | 0.805 ± 0.0317 fold-change vs cycle 0 | 0.959 ± 0.0214 fold-change vs cycle 0 | 0.953 ± 0.0219 fold-change vs cycle 0 |
| AGTAGA | 1.33 ± 0.0604 fold-change vs cycle 0 | 1.54 ± 0.0844 fold-change vs cycle 0 | 1.41 ± 0.124 fold-change vs cycle 0 |
| ATATGC | 1.17 ± 0.106 fold-change vs cycle 0 | 1.07 ± 0.0294 fold-change vs cycle 0 | 1.13 ± 0.0399 fold-change vs cycle 0 |
| ATTCTG | 1.27 ± 0.0284 fold-change vs cycle 0 | 1.35 ± 0.0356 fold-change vs cycle 0 | 1.28 ± 0.0492 fold-change vs cycle 0 |
| AGAAAC | 1.21 ± 0.0656 fold-change vs cycle 0 | 1.36 ± 0.0395 fold-change vs cycle 0 | 1.31 ± 0.0847 fold-change vs cycle 0 |
